ERK AVP block: vasopressin-driven ERK pathway inhibition; HEK293-V1b, vasopressin-stimulated pERK AlphaScreen; 72,000 compounds, 0.99% hits; Potency, µM (titrated, usually from 57.5 µM), most hits filed as inhibitors; AID 995; further: nearly all actives have a fitted effect of over 55% in size
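HEK293 cells stably expressing V1b receptor, seeded overnight in 1% FBS, were treated with compounds for 30 min at 37C, then stimulated 5 min with 25 nM vasopressin; phospho-ERK read by AlphaScreen SureFire after lysis.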
CRE-bla Fsk: modulators of forskolin-stimulated CRE signaling in CHO cells | 71,000 compounds, 2.5% hits | Potency, µM (series often up to 38.2 µM), actives largely listed as activators | CHO CRE-bla reporter (cAMP response element driving beta-lactamase), forskolin EC10, beta-lactamase ratio | AID 662; active means well fitted activation curve with a large enough effect in the signal ratio, with a control signal flat, not every such curve was filed as active; inconclusive means small, poorly fitted or top-dose-only effect, or effect the other way, or a change in a side signal; the % refers to the signal ratio
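AC50 values, positive or negative, reflect shifts in EC10 NKH 477-induced CRE-bla reporter activity in CHO cells. Incubation lasted 3 h at 37 °C before CCF4 substrate (2 h, room temperature) and ratiometric 460/530 nm reading.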
Tau filament bind: binds recombinant human tau filaments; Potency, µM (doses to about 57.1 µM); P10636; recombinant tau filaments, thioflavin S fluorescence, 15 h; filaments grown with octadecylsulfate alongside compound; 71,000 compounds, 2% hits;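 further: actives lower thioflavin S fluorescence by blocking filaments or displacing dye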
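ThS-based fibril read: tau 1 uM final, inducer ODS 30 uM final, 37 C for 15 h, ex 450/em 510 nm.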
HEK293 cAMP cs: raises cAMP in parental HEK293 cells, TSHR agonist counter-screen | parental HEK293 CNG cAMP sensor, membrane potential fluorescence | Potency, µM (series often up to 57.1 µM), actives largely listed as activators | AID 938 | 73,000 compounds, 2.5% hits; further: nearly all actives have a fitted effect of over 55% in size
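Counterscreen for endogenous-receptor signalling: CNG-channel HEK 293 cells report cAMP rise by membrane depolarization. After 60 min dye equilibration with 100 uM RO 20-1724, compounds incubated 30 min before bottom-read fluorescence at 590 nm.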
TSHR agonist: activates the human thyroid stimulating hormone receptor; P16473; HEK293-CNG-TSHR cells (CNG channel as cAMP sensor), membrane potential dye, cAMP; Potency, µM (series often up to 57.1 µM), usual class: activators; 73,000 compounds, 0.48% hits; AID 926; active means well fitted activation curve with a large enough effect in the main read-out, with a control signal flat, not every such curve was filed as active; inconclusive means small, poorly fitted or top-dose-only effect, or a change in a side signal; inactive means no such curve, though single readings can be large or run the other way; reference of the percent scale not stated here;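 further: the control signal comes from parental cells without the receptor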
Target sequence (P16473 whole entry, looked up): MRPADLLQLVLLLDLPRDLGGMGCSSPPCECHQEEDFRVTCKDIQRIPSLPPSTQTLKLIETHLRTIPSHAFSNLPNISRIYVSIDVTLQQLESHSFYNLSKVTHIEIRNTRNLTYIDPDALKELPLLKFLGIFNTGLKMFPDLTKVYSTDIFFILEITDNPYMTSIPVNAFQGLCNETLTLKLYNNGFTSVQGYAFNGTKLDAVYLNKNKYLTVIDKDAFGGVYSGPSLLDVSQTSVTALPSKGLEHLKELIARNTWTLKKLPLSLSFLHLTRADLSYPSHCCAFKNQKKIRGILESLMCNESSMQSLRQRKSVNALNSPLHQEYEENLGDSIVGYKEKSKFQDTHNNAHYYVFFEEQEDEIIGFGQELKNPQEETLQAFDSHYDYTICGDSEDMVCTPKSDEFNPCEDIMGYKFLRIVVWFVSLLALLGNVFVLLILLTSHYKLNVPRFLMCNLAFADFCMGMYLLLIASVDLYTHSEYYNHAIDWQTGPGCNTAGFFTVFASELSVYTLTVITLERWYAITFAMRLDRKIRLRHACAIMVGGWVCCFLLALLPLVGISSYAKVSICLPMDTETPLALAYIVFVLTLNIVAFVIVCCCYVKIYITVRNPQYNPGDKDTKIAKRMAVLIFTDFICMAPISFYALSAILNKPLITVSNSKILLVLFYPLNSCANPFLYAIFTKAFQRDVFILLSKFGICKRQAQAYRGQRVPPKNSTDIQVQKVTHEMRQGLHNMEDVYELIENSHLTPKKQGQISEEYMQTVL
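cAMP rise detected as CNG-channel membrane depolarization by fluorescent dye (emission 590 nm), 30 min after compound, following 60 min dye loading containing 100 uM RO 20-1724 at room temperature. Cells: TSHR/CNG HEK 293, with parental CNG HEK 293 as control.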
CHO via 24h: CHO cell toxicity at 24 h by ATP luminescence. AID 905. activity, negative = viability loss, % at 46.1 µM. shares compounds with CRE-bla Fsk. 120 tested, under 10 active. CRE-bla CHO viability, ATP luminescence, 24 h
CHO tox 40h: reduces CRE-bla CHO cell viability after 40 hours; shares compounds with CRE-bla Fsk; CRE-bla CHO viability, ATP luminescence, 40 h; Potency, µM, actives largely listed as inhibitors; 120 tested, under 10 active; AID 906
CRE-luc potent: confirmation of CRE signaling potentiators in HEK293 CREB reporter cells. shares compounds with CRE-bla Fsk. HEK293 CRE-luc2P, NKH477 EC10 potentiation, luminescence, 4 h. Potency, µM (titrated, usually from 38.3 µM), usual class: activators. 120 compounds, 80% hits
HEK293 cAMP cnt: raises cAMP in parental HEK293 cells lacking TSH receptor | shares compounds with TSHR agonist | parental HEK293 CNG biosensor, cAMP membrane potential fluorescence | activity change, negative = inhibition, % at 32.9 µM | 150 tested, under 10 active | AID 953
Calls only; n = inactive; u = inconclusive; x = no result shown; [ ] = another dose, or the depositor's remark. These entries were drawn from the full list. Unless noted, the call rests on the fitted dose curve; in most records, active means well fitted curve in the direction sought with a large enough effect; inconclusive means small, poorly fitted or top-dose-only effect, or another doubt; inactive means no such curve, though single readings can be large; an effect the other way counts as inactive or inconclusive.

SMILES	ERK AVP block	CRE-bla Fsk	Tau filament bind	HEK293 cAMP cs	TSHR agonist	HEK293 cAMP cnt	others
CN(C)c1ccc(Cc2ccc(N(C)C)cc2)cc1	u	n	n	n	u	x
CN(C)C=C1C(=O)N(C2CCCCC2)C(=O)N(C2CCCCC2)C1=O	n	n	n	n	n	x	CHO via 24h=n;CHO tox 40h=u;CRE-luc potent=u
CN(C)c1ccc(CN2CC=C(c3ccc(F)cc3)CC2)cc1	u	n	n	n	n	n
O=C(O)C[C@H]1OCC=C2CN3CC[C@@]45C6=CC(=O)C(=O)C([N+](=O)[O-])=C6N[C@H]4[C@H]1[C@H]2C[C@@H]35	n[11.5 µM]	n[7.6 µM]	n[11.4 µM]	n[11.4 µM]	n[11.4 µM]	x
O=c1[nH]c(=O)n(Cc2ccco2)c(O)c1C=NC1CC1	n	n	n	n	x	n
